Binding signal data for 26 sequences are collected here from article PMC5700166.

In this experiment the target is T1, GST-Aq-NF-kB (Amphimedon queenslandica, UniProt A9Y5G7 2-389).
T1 sequence: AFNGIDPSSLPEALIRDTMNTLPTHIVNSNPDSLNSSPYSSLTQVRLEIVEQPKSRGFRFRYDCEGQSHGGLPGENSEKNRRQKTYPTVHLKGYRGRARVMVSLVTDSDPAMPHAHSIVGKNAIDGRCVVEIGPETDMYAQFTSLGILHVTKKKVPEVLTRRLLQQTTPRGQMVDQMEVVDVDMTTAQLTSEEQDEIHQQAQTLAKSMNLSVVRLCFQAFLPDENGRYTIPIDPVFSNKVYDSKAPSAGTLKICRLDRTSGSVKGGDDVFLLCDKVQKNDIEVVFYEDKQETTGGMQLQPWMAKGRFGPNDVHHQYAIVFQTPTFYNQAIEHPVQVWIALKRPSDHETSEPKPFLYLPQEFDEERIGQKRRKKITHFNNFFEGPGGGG
The experiment is described as follows: protein-binding microarray (PBM); PBM: ~300 nM protein, 6 mM HEPES pH 7.8, 80 mM KCl, 0.5 mM EDTA, 0.5 mM EGTA, 6% glycerol, 35 ng/ul poly-dIdC, 1% milk, 1 h, room temperature; Ap Aiptasia and Nv Nematostella (sea anemones) / Co Capsaspora / Aq Amphimedon (sponge) / Dm Drosophila / Hu human; RHD is the Rel homology domain; high values mean tight binding. As to conditions: dsDNA, one strand shown.
Consider “CCGATTAACATCAAGGAATGTCCTGATGTTAATCGGGTCTTGATTCGCTTGACGCTGCTG”, for which the binding signal amounted to 1.74 z-score.
Sequence “CCGATTAACATCAGCAAAATTCCTGATGTTAATCGGGTCTTGATTCGCTTGACGCTGCTG” displayed a binding signal of 1.04 z-score.
“CCGATTAACATCAGAAATTCCGCTGATGTTAATCGGGTCTTGATTCGCTTGACGCTGCTG”: the binding signal was determined as 1.09 z-score.
In the case of “CCGATTAACATCACGGCATTTCCTGATGTTAATCGGGTCTTGATTCGCTTGACGCTGCTG” it was 1.96 z-score.
In the case of “CCGATTAACATCAAAAATATTCCTGATGTTAATCGGGTCTTGATTCGCTTGACGCTGCTG” it was 1 z-score; in that of “CCGATTAACATCAGGAATTGCCATGATGTTAATCGGGTCTTGATTCGCTTGACGCTGCTG”, 1.02 z-score.
In turn, “CCGATTAACATCAAAATTTCCGTTGATGTTAATCGGGTCTTGATTCGCTTGACGCTGCTG” had a binding signal of 1.64 z-score.
Consider “CCGATTAACATCAAGGAACTTCCTGATGTTAATCGGGTCTTGATTCGCTTGACGCTGCTG”, for which the binding signal came to 1.83 z-score.
In the case of “CCGATTAACATCAAGGAAAAGCCTGATGTTAATCGGGTCTTGATTCGCTTGACGCTGCTG” it was 1.11 z-score; in that of “CCGATTAACATCAGGAATCGCCCTGATGTTAATCGGGTCTTGATTCGCTTGACGCTGCTG”, 2.28 z-score.
In the case of “CCGATTAACATCAAACCCTACTGTGATGTTAATCGGGTCTTGATTCGCTTGACGCTGCTG” it was 1.19 z-score; in that of “CCGATTAACATCAACGGAATTTCTGATGTTAATCGGGTCTTGATTCGCTTGACGCTGCTG”, 1 z-score.
In the case of “CCGATTAACATCAAGGAGATTCCTGATGTTAATCGGGTCTTGATTCGCTTGACGCTGCTG” it was 1.73 z-score.
As to “CCGATTAACATCAGGAAACTTCCTGATGTTAATCGGGTCTTGATTCGCTTGACGCTGCTG”, the binding signal worked out at 1.43 z-score.
In the case of “CCGATTAACATCACGGATTGCCCTGATGTTAATCGGGTCTTGATTCGCTTGACGCTGCTG” it was 1.2 z-score; in that of “CCGATTAACATCAGGAAGTGCCCTGATGTTAATCGGGTCTTGATTCGCTTGACGCTGCTG”, 2.55 z-score.
Turning to “CCGATTAACATCAGGCATTTCCATGATGTTAATCGGGTCTTGATTCGCTTGACGCTGCTG”, the binding signal was 1.13 z-score.
In the case of “CCGATTAACATCAGGACATTCCATGATGTTAATCGGGTCTTGATTCGCTTGACGCTGCTG” it was 1.23 z-score; in that of “CCGATTAACATCACGGAGATTCCTGATGTTAATCGGGTCTTGATTCGCTTGACGCTGCTG”, 2.72 z-score; in that of “CCGATTAACATCAGAATTTCCGCTGATGTTAATCGGGTCTTGATTCGCTTGACGCTGCTG”, 1.06 z-score.
In the case of “CCGATTAACATCACTAAATTTCCTGATGTTAATCGGGTCTTGATTCGCTTGACGCTGCTG” it was 1.07 z-score; in that of “CCGATTAACATCACGGACATTCCTGATGTTAATCGGGTCTTGATTCGCTTGACGCTGCTG”, 1.97 z-score; in that of “CCGATTAACATCAGGAAACGCCCTGATGTTAATCGGGTCTTGATTCGCTTGACGCTGCTG”, 3.05 z-score.
In the case of “CCGATTAACATCAGGAAATTTCATGATGTTAATCGGGTCTTGATTCGCTTGACGCTGCTG” it was 1.4 z-score; in that of “CCGATTAACATCACGGATATTCCTGATGTTAATCGGGTCTTGATTCGCTTGACGCTGCTG”, 1.34 z-score; in that of “CCGATTAACATCACGGAGAATCCTGATGTTAATCGGGTCTTGATTCGCTTGACGCTGCTG”, 1.18 z-score.
